Source: PubChem BioAssay
ATXN2 expr inh: reduces ATXN2 reporter expression in HEK-293 cells; AID 1745845; HEK-293 ATXN2-luciferase reporter, luminescence, 24 h; Potency, µM (highest dose often 57 µM), actives largely listed as inhibitors; 360,000 tested, 0.72% active; note: nearly all actives have a fitted effect of over 55% in size
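qHTS (up to 57 uM final) was run with 24 h compound exposure of reporter cells at 37 °C. Each well was multiplexed: SteadyGlo luminescence measured ATXN2-luciferase expression after a fluorogenic Gly-Phe-AFC viability readout (25 uM final).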
HepG2 viability: counter-screen for TGF-b inhibitors: cytotoxicity in HepG2 cells | HepG2 CAGA-GFP viability, ATP luminescence, 18 h | 410,000 tested, 0.76% active | AID 588856 | Potency, µM (highest dose often 46.1 µM), actives largely listed as cytotoxic
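CellTiter-Glo luminescence gave cytotoxicity after 18 hours at 37 degrees C. The cells were HepG2 CAGA-GFP in 1% FBS DMEM, stimulated with 500 pg/mL TGF-beta after compound addition. %Activity was normalised to no-cell wells (complete cell-killing) and DMSO (no toxicity), and curves were fitted and classified.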
A549 viability: counter-screen for Nrf2 inhibitors: cytotoxicity in A549 cells; AID 504648; Potency, µM (doses to about 46 µM), hits mostly inhibitors; 390,000 tested, 0.16% active; A549 ARE-Fluc cells, CellTiter-Fluor viability, 18-24 h
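Cytotoxicity counterscreen: CellTiter-Fluor fluorescence was measured in A549 ARE_Fluc cells after 18-24 h of compound exposure in a concentration series. The subsequent BugLite luminescent read reports ARE-luciferase activity.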
TGFb inhibitor: TGF-b pathway inhibition. HepG2 CAGA-GFP TGF-b/SMAD3 reporter, GFP fluorescence, 18 h; TGF-beta stimulated, 500 pg/mL final. Potency, µM (series often up to 46.1 µM), most hits filed as inhibitors. 410,000 tested, 1.2% active. AID 588855; note: nearly all actives have a fitted effect of over 65% in size
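First, reporter cells (HEPG2 CAGA-GFP) rested 2 h at 37 degrees C. Next, compounds were pinned in and TGF-beta added to 500 pg/mL final. After 18 h, GFP was imaged per cell and summed per well.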
ATXN viability: cell viability loss in ATXN counter-screen | Potency, µM (highest dose often 56.7 µM), actives largely listed as cytotoxic | 400,000 tested, 0.49% active | S2 cells (HEK-293 line with an ATXN2-luciferase reporter) viability, CellTiter-Fluor protease fluorescence, 24 h; note: nearly all actives have a fitted effect of over 40% in size
Nrf2 inh: Nrf2 pathway inhibition | 360,000 tested, 2.1% active | A549 ARE-Fluc reporter, luciferase luminescence, 18-24 h | Potency, µM (titrated, usually from 46 µM), most hits filed as inhibitors; note: nearly all actives have a fitted effect of over 60% in size
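Nrf2 function is reported as luminescence of an ARE-controlled luciferase in A549 cells. Compounds were tested at several concentrations, and a CellTiter-Fluor read on the same wells flagged cytotoxicity.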
Large screens that a line does not name were inactive; ! = not active in a repeat. Rows were chosen to be rich in hits. Some 3.8% of all compounds tested hit in one or more screens of this group. Calls come from the whole dose curve; as a rule, active = well fitted curve in the direction sought with a large enough effect; inconclusive = small, poorly fitted or top-dose-only effect, or another doubt; inactive = no such curve, though single readings can be large; an effect the other way counts as inactive or inconclusive.

Cc1ccccc1NC(=O)CCC(=O)OCCCC(F)(F)C(F)(F)F	ATXN viability inconclusive
O=C(N/N=C\c1ccccc1)c1ccccc1-n1cccc1	none
CCCCCc1cc(=O)oc2c(C(CCN3CCCC3)c3cc(OC)c(OC)c(OC)c3)c(OC)cc(OC)c12 (stereo unspecified)	ATXN2 expr inh inconclusive, HepG2 viability 15.8µM, TGFb inhibitor inconclusive (no result: ATXN viability)
C[C@@H]1CN([C@H](C)CO)C(=O)CCCn2nncc2CO[C@H]1CN(C)Cc1ccc(C(F)(F)F)cc1	none (no result: A549 viability, Nrf2 inh)
CN(C)C1(CNC(=O)C2CCN(S(=O)(=O)c3c(Cl)cccc3Cl)CC2)CCCCC1	none
COc1ccc(OC)c(CC(=O)Nc2cc(S(=O)(=O)N3CCCCC3)ccc2C)c1	Nrf2 inh 21µM
FC(F)(F)c1cccc(Nc2cc(-c3ccccc3)nc3ncnn23)c1	none (no result: ATXN2 expr inh)
COc1ccc(CN2CCC(Oc3ccc(C(=O)N4CCCC4)cc3)CC2)c(F)c1	ATXN viability inconclusive
CC(C)c1ccc(O)c(NC(=S)NC(=O)c2ccc3c(c2)OCO3)c1	TGFb inhibitor 14.1µM
CCS(=O)(=O)c1ncc(Cl)c(C(=O)NCc2ccc(OC)cc2)n1	HepG2 viability 5.6µM, A549 viability inconclusive, TGFb inhibitor 3.2µM (no result: ATXN2 expr inh, ATXN viability, Nrf2 inh)
COc1ccc(Cl)cc1C(=O)Nc1ccc2nc(Nc3cccc(Cl)c3)cc(C)c2c1	none (no result: ATXN viability)
O=C(NCCCNc1nc(Nc2cccc(NC(=O)N3CCCC3)c2)ncc1I)c1cccs1	ATXN2 expr inh 14µM (no result: HepG2 viability, A549 viability, TGFb inhibitor, ATXN viability, Nrf2 inh)
Cc1nn(Cc2ccc(Cl)cc2)c(C)c1NC(=O)CCCn1nc(C)c([N+](=O)[O-])c1C	A549 viability inconclusive, Nrf2 inh 21µM
O=C(Cc1ccccc1)N/N=C/c1cccs1	none
Cc1nc2cc(-c3cccc(F)c3)nn2c(C)c1CCC(=O)NC(C)c1ccccc1 (stereo unspecified)	TGFb inhibitor inconclusive, Nrf2 inh 3.7µM
O=C(C1=C(c2ccccc2)C(=O)c2ccccc2C1=O)c1ccccc1	ATXN2 expr inh inconclusive, HepG2 viability 10µM, TGFb inhibitor 5.62µM (no result: ATXN viability)
COc1ccc(CCN2CC(C(=O)N(C)Cc3c(C)n[nH]c3C)CCC2=O)cc1 (stereo unspecified)	none
COc1ccc(/C=N/NC(=O)c2ccc(O)cc2)cc1CN1CCCc2ccccc21	TGFb inhibitor 13µM, Nrf2 inh inconclusive
COC(=O)C(C(C)=O)C1=C/C(=N\S(=O)(=O)c2ccc(C)cc2)c2ccccc2C1=O (stereo unspecified)	ATXN2 expr inh inconclusive, ATXN viability inconclusive (no result: Nrf2 inh)
COC(=O)c1sc(N2C(=O)C(O)=C(C(=O)c3ccc(C)o3)C2c2cccs2)nc1C (stereo unspecified)	A549 viability inconclusive, Nrf2 inh 21µM
O=C(Nc1ccc2c(c1)OCO2)c1cc(C2CCCCN2C(=O)CCCc2ccccc2)on1 (stereo unspecified)	none (no result: A549 viability, Nrf2 inh)
COc1ccc([N+](=O)[O-])cc1N/C(=N/S(=O)(=O)c1ccccc1)c1ccccc1	none
c1ccc(C[C@H]2CNCCN2CCCCC2CCCCC2)cc1	TGFb inhibitor inconclusive, ATXN viability inconclusive
O=C(N/N=C/c1cc(Cl)ccc1O)C(=O)Nc1ccccc1OC(F)(F)C(F)F	ATXN2 expr inh 12.6µM, TGFb inhibitor inconclusive, Nrf2 inh inconclusive
C=CCNC(=O)CC1C(=O)NCCN1Cc1ccc(-c2ccccc2)cc1 (stereo unspecified)	none (no result: ATXN2 expr inh)
CCN(CC)C(=O)[C@H]1CC(CC(=O)NC/C=C(\C)CCC=C(C)C)C(=O)N2CCc3c([nH]c4ccc(OC)cc34)[C@]12C (stereo partly specified)	ATXN2 expr inh inconclusive, A549 viability inconclusive, TGFb inhibitor 11µM, ATXN viability 25µM, Nrf2 inh inconclusive
Cc1ccc2nc(C)cc(C(=O)N3CCCC(CO)(Cc4ccccc4C)C3)c2c1 (stereo unspecified)	none
COc1cc(OC)c2ccc(=O)oc2c1C(CCN1CCCC(C)C1)c1ccc2c(c1)OCO2 (stereo unspecified)	A549 viability 16.4µM, TGFb inhibitor inconclusive, ATXN viability 28.2µM
Cc1cc(OC(=O)c2ccccc2Cl)cc(=O)n1C	Nrf2 inh 8.2µM
Cc1ccc(-c2nc(CS(=O)CC(=O)NCCc3ccc(Cl)cc3)c(C)o2)cc1 (stereo unspecified)	TGFb inhibitor inconclusive, Nrf2 inh inconclusive (no result: ATXN2 expr inh, ATXN viability)
Cn1c(SCC(=O)N/N=C/c2ccc([N+](=O)[O-])s2)nnc1-c1ccccc1	ATXN2 expr inh inconclusive, A549 viability inconclusive, TGFb inhibitor inconclusive, ATXN viability inconclusive, Nrf2 inh 20.6µM
CCn1c(SCC(=O)Nc2oc(-c3ccccc3)c(-c3ccccc3)c2C#N)nnc1-c1cc(OC)cc(OC)c1	none (no result: Nrf2 inh)
O=S(=O)(O)c1cc(O)c2c(O)c(N=Nc3cc(Cl)ccc3O)c(S(=O)(=O)O)cc2c1	ATXN2 expr inh inconclusive, A549 viability 14.6µM, ATXN viability 8.91µM, Nrf2 inh 20.6µM
COC(=O)[C@@H]1C[C@@H](NC(=O)c2ccc(C(F)(F)F)cc2)CN1Cc1cccc(O)c1	none (no result: ATXN2 expr inh, HepG2 viability, A549 viability, TGFb inhibitor, Nrf2 inh)
O=C(CCCCCn1c(=O)c2sccc2n(CC(=O)Nc2cccc(Cl)c2)c1=O)NCc1ccc2c(c1)OCO2	TGFb inhibitor inconclusive, Nrf2 inh inconclusive (no result: ATXN2 expr inh, ATXN viability)
O=C(CSc1cccc2cccnc12)N1CCCC1	ATXN2 expr inh inconclusive, HepG2 viability 16µM, A549 viability inconclusive, TGFb inhibitor inconclusive, ATXN viability inconclusive
Cc1cccc(NC(=O)CSc2ncc(-c3ccc(Br)cc3)[nH]2)c1	ATXN2 expr inh inconclusive, HepG2 viability 13µM, TGFb inhibitor inconclusive, ATXN viability inconclusive
COc1ccc(CCNC(=O)COc2ccc(S(=O)(=O)NCC(C)C)cc2Cl)cc1OC	Nrf2 inh 20.6µM
Cc1ccccc1C(=O)N/N=C/c1ccc([N+](=O)[O-])s1	ATXN2 expr inh 7.94µM, TGFb inhibitor inconclusive, ATXN viability inconclusive, Nrf2 inh 10.3µM
Cc1ccc(-c2nn(-c3ccccc3)cc2C2CC(c3ccccc3)=NN2C(=O)CCC(=O)O)cc1 (stereo unspecified)	Nrf2 inh 20.6µM
COc1ccc(S(=O)(=O)N2CCOCC2)cc1NC(=O)Cc1c(Cl)cccc1Cl	none
Cc1ccc(S(=O)(=O)N2CCN(Cc3cc(Br)ccc3O)CC2)cc1	TGFb inhibitor 10µM, Nrf2 inh inconclusive
Cc1ccc2c(c1)CN(CCNC(=O)c1n[nH]c3c1CCCC3)CC(C)O2 (stereo unspecified)	none (no result: ATXN2 expr inh, HepG2 viability, A549 viability, TGFb inhibitor, Nrf2 inh)
Cc1ccc(C(=O)N2N=C(c3cccc(NS(C)(=O)=O)c3)CC2c2cccs2)cc1 (stereo unspecified)	TGFb inhibitor inconclusive, Nrf2 inh 23µM (no result: ATXN2 expr inh)
COc1ccc(CCNC(=O)COc2ccc(N(C)S(=O)(=O)c3ccc(C)cc3)cc2)cc1OC	Nrf2 inh 25.9µM
Cc1cccc(N(C(=O)CCC(=O)Nc2nccs2)C(C(=O)NC(C)(C)C)c2ccc(O)cc2)c1 (stereo unspecified)	TGFb inhibitor inconclusive, ATXN viability inconclusive
